HP1b chromo inh: HTS for Inhibitors of HP1-beta Chromodomain Interactions with Methylated Histone Tails; AID 540317, 2011; AlphaScreen HP1-beta / biotin-H3K9me3 peptide binding; 390,000 tested, 0.56% active; Chromobox protein homolog 1 (Homo sapiens), P83916; Potency, µM (highest dose often 114 µM), for inactives: at the top dose activity change, negative = inhibition, most hits filed as inhibitors; also: nearly all actives have a fitted effect of over 70% in size
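Compound inhibition of the preformed complex between 50 nM HP1-beta and 50 nM biotinylated H3K9me3 peptide was read by AlphaScreen. Buffer was PBS pH 7.4 with 0.01% Tween-20. Incubations ran 30 min at room temperature, with 10 ug/mL donor/acceptor beads.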
G9a block: qHTS Assay for Inhibitors of Histone Lysine Methyltransferase G9a; G9a H3K9 monomethylation, AlphaScreen, 2 h; Potency, µM (titrated, usually from 102 µM), for inactives: at the top dose activity, negative = inhibition, hits mostly inhibitors; AID 504332, 2011; 350,000 tested, 8.8% active; Histone-lysine N-methyltransferase EHMT2 (Homo sapiens), Q96KQ7; also: % is scaled to controls: 0 for no effect and ±100 for the full control effect; nearly all actives have a fitted effect of over 75% in size
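G9a (20 nM) preincubated 15 min RT with compounds, then 500 nM biotinylated H3K9 peptide and 20 uM SAM added; 2 h RT reaction. Monomethyl-H3K9 product detected by AlphaScreen with anti-H3K9me1 antibody, streptavidin donor and anti-rabbit IgG acceptor beads.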
PLK1 PBD block: qHTS for Inhibitors of PLK1-PDB (polo-like kinase 1 - polo-box domain): Primary Screen | Serine/threonine-protein kinase PLK1 (Homo sapiens), P53350 | Plk1 PBD binding of FITC phosphopeptide, fluorescence polarization | Potency, µM, without a hit: max response, negative = inhibition, actives largely listed as inhibitors | 360,000 tested, 2.8% active | AID 720504, 2013; also: series mostly up to about 57 µM; % is scaled to controls: 0 for no effect and ±100 for the full control effect; nearly all actives have a fitted effect of over 65% in size
Target sequence (P53350 whole entry, looked up, the tested form may be a part): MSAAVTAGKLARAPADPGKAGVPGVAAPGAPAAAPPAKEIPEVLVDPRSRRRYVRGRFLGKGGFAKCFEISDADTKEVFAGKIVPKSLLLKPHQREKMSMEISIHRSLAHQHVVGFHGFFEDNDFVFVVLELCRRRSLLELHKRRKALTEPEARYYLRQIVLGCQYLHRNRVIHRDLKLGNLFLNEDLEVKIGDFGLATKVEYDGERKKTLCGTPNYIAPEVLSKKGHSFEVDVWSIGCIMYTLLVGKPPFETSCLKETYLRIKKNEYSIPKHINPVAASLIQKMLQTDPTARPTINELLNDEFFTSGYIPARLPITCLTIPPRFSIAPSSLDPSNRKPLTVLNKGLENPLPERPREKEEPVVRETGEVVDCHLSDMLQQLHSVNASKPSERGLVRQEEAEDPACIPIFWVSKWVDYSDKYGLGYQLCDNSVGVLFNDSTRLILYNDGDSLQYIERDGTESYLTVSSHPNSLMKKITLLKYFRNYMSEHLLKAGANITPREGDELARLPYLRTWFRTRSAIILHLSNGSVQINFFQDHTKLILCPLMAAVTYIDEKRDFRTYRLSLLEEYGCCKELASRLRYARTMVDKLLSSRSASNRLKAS
JMJD2A Tudor: qHTS Assay for Inhibitors of JMJD2A-Tudor Domain | Potency, µM (highest dose often 114 µM), for the others: at the highest dose activity change, negative = inhibition, hits mostly inhibitors | 390,000 tested, 4.4% active | Lysine-specific demethylase 4A (Homo sapiens), O75164 | AlphaScreen JMJD2A-Tudor / H3K4me3 peptide binding; also: % is scaled to controls: 0 for no effect and ±100 for the full control effect; nearly all actives have a fitted effect of over 50% in size
BAZ2B block: qHTS Assay for Inhibitors of BAZ2B. AID 504333, 2011. 360,000 tested, 4.4% active. Potency, µM (doses to about 114 µM), for inactives: at the top dose activity change, negative = inhibition, hits mostly inhibitors. AlphaScreen BAZ2B-H3K14Ac peptide displacement. Bromodomain adjacent to zinc finger domain protein 2B (Homo sapiens), Q9UIF8; also: % is scaled to controls: 0 for no effect and ±100 for the full control effect; nearly all actives have a fitted effect of over 60% in size
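In this displacement format the biotinylated H3(5-23) peptide acetylated at Lys14 serves as ligand at 50 nM, with BAZ2B at 50 nM in PBS pH 7.4 containing 0.01% Tween-20. Donor and acceptor beads are 10 ug/mL final.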
Sfp PPTase inh: qHTS Assay for Inhibitors of Bacillus subtilis Sfp phosphopantetheinyl transferase (PPTase); Biochemical Sfp PPTase activity, qHTS; Potency, µM, for inactives: largest response in the series, negative = inhibition, most hits filed as inhibitors; 310,000 tested, 3.5% active; AID 1490, 2009;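 also: the enzyme is Sfp with the accession as filed and its product quenches rhodamine fluorescence; 0% = enzyme reaction without inhibitor and -100% = no enzyme wells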
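Step 1, compound plus 15 nM Sfp-PPTase, 15 min, room temperature. Step 2, add rhodamine-CoA (5 uM) and BHQ-2-YbbR (12.5 uM). Step 3, read 525/598 nm fluorescence at 0 and 30 min.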
* = called active by the depositor; ? = inconclusive; / = no result shown; [ ] = remark or other dose. Compounds with a hit are over-represented: about 12% of the library has one in this group of screens. Calls follow the shape of the dose curve; as a rule, active = well fitted curve in the direction sought with a large enough effect; inconclusive = small, poorly fitted or top-dose-only effect, or another doubt; inactive = no such curve, though single readings can be large; an effect the other way counts as inactive or inconclusive. Potency is read from the fitted curve at half-maximal effect.

SMILES	HP1b chromo inh	G9a block	PLK1 PBD block	JMJD2A Tudor	BAZ2B block	Sfp PPTase inh
CC1CCN(S(=O)(=O)c2ccc3c(c2)oc(=O)n3CC(=O)NCc2ccc(F)cc2)CC1	27%	-20%[59 µM]	/	-19%	-29%	/
COc1ccc(-c2ccc(OC)c([C@H]3[C@H]4C=CC[C@@H](C)[C@@H]4C(=O)N3Cc3ccccc3)c2)cc1OC	-18%	-16%[59 µM]	?	40µM*	-33%	-26%
Cc1ccc(C(=O)C2=C(O)C(=O)N(Cc3cccnc3)C2c2cccc(Oc3ccccc3)c2)o1 (stereo not given)	13%	/	-12%	-30%	/	/
Cc1ccc(Nc2nc(NCc3ccco3)nc3nccnc23)cc1C	10%[57 µM]	/	/	12%[57.1 µM]	/	/
O=C(Cc1ccc(Cl)cc1)Oc1cccc2cccnc12	21%	?	-2%	25µM*	10µM*	-6%
CCn1c(Cc2c(C)[nH]c3ccccc23)n[nH]c1=S	15%	1.8µM*	-3%	4µM*	-35%	0%
O=C(CC1C(=O)NCCN1Cc1ccccc1)NC1CCCCCC1 (stereo not given)	19%	18%[59 µM]	-24%	-26%	-10%	3%
COc1ccc(N2CCN(C(=O)c3c(C)oc4ncnc(N5CCCCC5)c34)CC2)cc1	15%	-46%[59 µM]	/	-21%	1%[57.1 µM]	/
COc1cc(C(=S)N2CCCC2)cc(Cl)c1OCC(=O)Nc1ccc(C)cc1C	?	7.9µM*	8.4µM*	?	?	?
O=C1C=C(Nc2ccc(O)cc2)CC(c2ccco2)C1 (stereo not given)	3%	?	-5%	-33%	-4%	9%
CC(=O)Nc1sc2c(c1C(c1cccc(Cl)c1)N1CCN(CCO)CC1)CCCC2 (stereo not given)	4%	50µM*	-15%	?	?	-2%
CSS(=O)(=O)c1cccc2cccnc12	3%	0.28µM*	2.4µM*	3.2µM*	14µM*	20µM*
CC(=O)Nc1ccc(NS(=O)(=O)c2ccc3[nH]c4c(c3c2)CCCCC4)cc1	-27%	-32%[59 µM]	/	-10%	14%[57.1 µM]	/
C#CCOCCOCCOCCNc1nc(N2CCOCC2)nc(N2CCN(C(=O)CCCCCCCCCCNC(=O)[C@@H]([C@H](C)CC)n3cc(CCCCCN)nn3)CC2)n1	7%	10%[2.33 µM]	7%	?	?	/
NC(=O)c1ccccc1NC(=O)CS(=O)(=O)Cc1ccccc1	-16%	-28%	24µM*	-17%[11.4 µM]	62%	-6%
Cc1ccc2c(c1)nnn2C1CCN(S(=O)(=O)c2ccc(C(=O)N3C(C)CCCC3C)cc2)CC1 (stereo not given)	5%	25µM*	-16%	50µM*	?	-16%
CCCCc1ccc(C(=O)Nc2ccc3nc(N(CC)CC)cc(C)c3c2)cc1	69%	30%[59 µM]	/	5%	14%	/
Cc1ccc2nc(N3CCN(c4cccc(Cl)c4)CC3)c(-n3nc(C)cc3C)nc2c1	166%	158%[59 µM]	/	65%	67%	/
CCOC(=O)C1=C(CC)OC(N)=C(C#N)C1c1ccc(OC)c(OC)c1OC (stereo not given)	30%	?	-4%	-7%	8%	0%
COc1cc(C(=O)NCC(=O)OCC(=O)Nc2nnc(-c3ccccc3)o2)cc(OC)c1OC	12%	-4%[59 µM]	1%	22µM*	?	/
CCOC(=O)c1c(NC(=O)c2ccco2)sc2c1CCCC2	-13%	7%[59 µM]	27µM*	?	/	15%
CC(OC(=O)c1ccc2c(=O)n3c(nc2c1)CCC3)C(N)=O (stereo not given)	-4%	3%	21µM*	?	-18%	23%
Cc1ccccc1C(=O)NCCCn1ccnc1	27%	17%	-17%	-11%	-8%	13%
Cc1onc(-c2ccccc2)c1C(=O)N(Cc1ccco1)Cc1cccs1	19%	?	-14%	-27%	-16%	40µM*
CCOC(=O)Cc1csc(N/N=C\c2ccc(N(C)C)cc2)n1	-14%	45µM*	-7%	40µM*	11µM*	?
SMILES	HP1b chromo inh	G9a block	PLK1 PBD block	JMJD2A Tudor	BAZ2B block	Sfp PPTase inh
CCOc1ccc(-n2c(SCC(N)=O)nc3c(oc4ccccc43)c2=O)cc1	16%	-1%[59 µM]	/	-21%	0%	/
CCCOC(=O)c1c(NC(=O)C2C3C=CC(C3)C2C(=O)O)sc2c1CCC(C)C2 (stereo not given)	?	8.9µM*	5.3µM*	28µM*	?	40µM*
COC1C(O)CC(=O)OC(C)C/C=C/C=C/[C@@H](OC2CCC(N(C)C)C(C)O2)C(C)C[C@@H](CC=O)[C@@H]1O[C@H]1OC(C)[C@H](O[C@@H]2C[C@@](C)(O)C(O)C(C)O2)C(N(C)C)C1O (stereo not given in full)	/	10%[2.33 µM]	/	/	/	-4%
COc1c(C)cc(C(=O)C2CCCN(C(=O)c3cc(C4CC4)[nH]n3)C2)cc1C (stereo not given)	28%	-5%[0.501 µM]	-12%	-12%	-2%	-2%
Cc1ccc(S(=O)(=O)N[C@H](C(=O)OCC(=O)N2N=C(c3ccc(Cl)cc3)CC2c2ccco2)C(C)C)cc1 (stereo not given in full)	-7%	5%[59 µM]	-5%	-21%	-37%	79µM*
CCn1c(C)c2c([n+]1CC)CC(C)(C)CC2=O	-3%	16µM*	-6%	32µM*	7%	-10%
CC[C@H](C)[C@H](NC(=O)[C@H](Cc1ccc(O)cc1)NC(=O)[C@@H](NC(=O)[C@H](CCCN=C(N)N)NC(=O)[C@@H](N)CC(=O)O)C(C)C)C(=O)N[C@@H](Cc1ccc(N)cc1)C(=O)N1CCC[C@H]1C(=O)N[C@@H](Cc1ccccc1)C(=O)O	/	/	/	/	/	3%
C/C(N)=C(/C#N)C(=O)CSc1nnc(Nc2cccc(C)c2C)s1	18%	?	-24%	-20%	?	15%
COc1ccccc1N1CCN(C2CCCN(C(=O)CCC(C)=O)C2)CC1 (stereo not given)	37%	52%	0%	5%	-2%	8%
Cc1ccc(-n2ncc3c(N4CCCCCC4)ncnc32)cc1C	62%	8%[59 µM]	/	16%	46%	/
O=C1c2ccccc2C(=O)c2c1oc(C(F)(F)F)c2C(=O)c1ccccc1	?	4µM*	-7%	?	7.1µM*	-10%
COc1ccc(-c2noc(-c3cccnc3N3CCN(c4ccc(OC)cc4)CC3)n2)cc1	27%	-32%[59 µM]	/	-24%	-17%	/
CC(=O)C[C@@H](O)CC(=O)[C@@H]1OC(=O)CCCCCc2ccccc21	31%	/	-2%	-5%	/	/
CC(=O)Nc1ccc(Sc2ccc([N+](=O)[O-])o2)cc1	-24%	/	21µM*	-30%	/	/

Assay outcomes deposited in PubChem by National Center for Advancing Translational Sciences (NCATS).
